Here are results for 29 compounds from the supplement of paper PMC12340641.

Assay [1] concerns the target IKZF1 (dCK*-IKZF1 fusion in HEK293FT) (UniProt Q13422). Briefly: inhibition of IKZF1 HTRF signal (DMSO = 0%, pomalidomide 10 uM = 100%); higher = lower IKZF1 protein level. To be noted: compound concentration: 5 uM, overnight (~20 h). The gist of the method: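 Values are percent inhibition of IKZF1 signal, normalised plate by plate against vehicle and a reference degrader. HEK293FT cells stably expressing an IKZF1 fusion were seeded at 2000 per well in 384-well plates and exposed to 5 μM compound in single wells overnight at 37 °C. After 30 min lysis at room temperature, lysates were incubated overnight with a commercial HTRF total-IKZF1 antibody kit, and the background-subtracted 665/620 nm time-resolved FRET ratio was read. On each plate, vehicle was set at 0% and the reference degrader at 100%.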

The subject of assay [2] is HEK293FT dCK*-only. Briefly: relative growth in counter assay (no AraC = 100%, AraC + DMSO = 0%); higher = more growth rescue independent of IKZF1. To be noted: compound concentration: 5 uM; AraC concentration: 0.3 uM; overnight pretreatment + 4 days AraC. Put shortly: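 This counter assay used HEK293FT cells expressing only an engineered kinase construct, seeded at 300 per well in 384-well plates. Compound was added at 5 μM 2 h after seeding, and after overnight at 37 °C the cells received a nucleoside suicide substrate at 0.3 μM plus medium for 4 days. On day 5, nuclei stained with Hoechst 33342 were counted by imaging, and relative growth was normalised per plate; wells without suicide substrate were set at 100% and wells with substrate plus vehicle at 0%.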

Assay [3] concerns HEK293FT dCK*-IKZF1. As to the kind of experiment: relative growth recovery (pomalidomide 10 uM = 100%, DMSO = 0%); higher = more growth rescue (IKZF1 fusion degradation). As to conditions: compound concentration: 5 uM; AraC concentration: 0.3 uM; overnight pretreatment + 4 days AraC. The gist of the method: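 HEK293FT cells stably expressing an engineered deoxycytidine kinase–IKZF1 fusion were seeded at 300 per well in 384-well plates and given 5 μM compound 2 h later. After overnight incubation at 37 °C, a nucleoside suicide substrate at 0.3 μM was added with medium for 4 days, and on day 5 Hoechst 33342-stained nuclei were counted by whole-well imaging. Growth recovery was normalised per plate between a reference degrader and vehicle, set to 100% and 0% respectively, and the values are means of duplicates run on different days.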

Molecules are shown by their SMILES. Counter-ions that a name gives are not always drawn.

Chain of IKZF1 (dCK*-IKZF1 fusion in HEK293FT) (Q13422 whole entry, looked up, the tested form may be a part): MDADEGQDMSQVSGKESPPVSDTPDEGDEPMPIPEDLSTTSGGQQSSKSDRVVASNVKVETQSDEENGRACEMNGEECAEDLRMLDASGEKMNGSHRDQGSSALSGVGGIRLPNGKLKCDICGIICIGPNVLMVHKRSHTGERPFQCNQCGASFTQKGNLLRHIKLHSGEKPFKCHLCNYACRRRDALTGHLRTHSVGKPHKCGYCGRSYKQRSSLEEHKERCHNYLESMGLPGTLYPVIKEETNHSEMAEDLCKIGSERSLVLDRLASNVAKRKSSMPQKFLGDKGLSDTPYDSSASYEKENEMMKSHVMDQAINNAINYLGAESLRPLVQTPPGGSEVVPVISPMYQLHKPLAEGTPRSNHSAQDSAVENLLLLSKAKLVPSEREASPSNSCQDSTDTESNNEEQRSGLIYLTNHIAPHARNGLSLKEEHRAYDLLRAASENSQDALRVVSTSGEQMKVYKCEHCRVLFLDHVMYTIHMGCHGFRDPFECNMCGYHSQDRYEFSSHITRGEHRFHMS

As for `Clc1ccc(COC(Cn2ccnc2)c2ccc(Cl)cc2Cl)c(Cl)c1` (configuration not stated), in assay [1], the “inhibition of IKZF1 HTRF signal” value was -32.3%. Besides, in assay [2], the “relative growth in counter assay” value was -7.63%. The relative growth recovery in assay [3] is -6.23%.

For the compound `CCn1c(=O)[nH]c2cc(Cl)c(Cl)cc21`, the “inhibition of IKZF1 HTRF signal” value in assay [1] was -7.25%. For the same compound, the “relative growth in counter assay” value in assay [2] amounted to 6.81%. Besides, in assay [3], the relative growth recovery is -1.89%.

As for `O=C(Nc1cc(C(F)(F)F)cc(C(F)(F)F)c1)Nc1c(Br)cc(Br)cc1-c1nnn[nH]1`, the “inhibition of IKZF1 HTRF signal” value in assay [1] is -17%. Moreover, the “relative growth in counter assay” value in assay [2] is -2.42%. The relative growth recovery in assay [3] was -4.01%.

Take `CCCC(=O)C1CCN(c2ncnc3c2CN(C(=O)c2ccc(-c4ccccc4)cc2)CC3)CC1`: in assay [1], the “inhibition of IKZF1 HTRF signal” value was -10.8%. Further, the “relative growth in counter assay” value in assay [2] is 18%. In addition, the relative growth recovery in assay [3] is 4.94%.

`CC(C)c1ccc(NC(=O)Cn2cnc3c2c(=O)n(C)c(=O)n3C)cc1`: the “inhibition of IKZF1 HTRF signal” value in assay [1] is 12.2%. The “relative growth in counter assay” value in assay [2] was -3.63%. Moreover, the relative growth recovery in assay [3] is -1.03%.

As for `CN[C@H]1CC[C@@H](c2ccc(Cl)c(Cl)c2)c2ccccc21`, the “inhibition of IKZF1 HTRF signal” value in assay [1] was -23.8%. In assay [2], the “relative growth in counter assay” value was 0.69%. For the same compound, the relative growth recovery in assay [3] is -1.94%.

In the case of `Oc1c(I)cc(I)c(O)c1I` [riodoxol], in assay [1], the “inhibition of IKZF1 HTRF signal” value was -5.43%. In assay [2], the “relative growth in counter assay” value was 2.24%. In addition, the relative growth recovery in assay [3] was -3.17%.

For the compound `COc1nccnc1NS(=O)(=O)c1ccc(N)cc1` [sulfametopyrazine], the “inhibition of IKZF1 HTRF signal” value in assay [1] amounted to 6.66%. For the same compound, the “relative growth in counter assay” value in assay [2] is -7.5%. In assay [3], the relative growth recovery was -1.09%.

As to `Oc1cc(O)c2cc(O)c(-c3cc(O)c(O)c(O)c3)[o+]c2c1` [delphinidin], the “inhibition of IKZF1 HTRF signal” value in assay [1] turned out to be 43.4%. The “relative growth in counter assay” value in assay [2] was -7.27%. For the same compound, in assay [3], the relative growth recovery was -1.78%.

On to `Oc1c(CN2CCCC2)cc(COCc2ccccc2)c2cccnc12`, for which the “inhibition of IKZF1 HTRF signal” value in assay [1] was -11.1%. In addition, in assay [2], the “relative growth in counter assay” value is -34.9%. In addition, the relative growth recovery in assay [3] is -13.4%.

Consider `Clc1ccc(CSC(Cn2ccnc2)c2ccc(Cl)cc2Cl)cc1` (configuration not stated), for which the “inhibition of IKZF1 HTRF signal” value in assay [1] is -35.5%. In addition, the “relative growth in counter assay” value in assay [2] was -4.03%. The relative growth recovery in assay [3] was -1.39%.

As to `CN(C)CCCN1c2ccccc2Sc2ccc(Cl)cc21` [Chlorpromazine HCl], the “inhibition of IKZF1 HTRF signal” value in assay [1] was -4.4%. Besides, the “relative growth in counter assay” value in assay [2] is -6.37%. Besides, the relative growth recovery in assay [3] was -2.69%.

With `O=C1NCN(c2ccccc2)C12CCN(CCCC(c1ccc(F)cc1)c1ccc(F)cc1)CC2` [Fluspirilene], in assay [1], the “inhibition of IKZF1 HTRF signal” value is -2.73%. In assay [2], the “relative growth in counter assay” value was 5.04%. Besides, the relative growth recovery in assay [3] was -0.815%.

As for `COc1cccc2c(O)c3c(O)c4c(c(O)c3c(O)c12)=C(O[C@H]1C[C@H](N)[C@H](O)[C@H](C)O1)C[C@](O)(C(C)=O)C=4` [Daunorubicin HCl], in assay [1], the “inhibition of IKZF1 HTRF signal” value was determined as 56.3%. In addition, the “relative growth in counter assay” value in assay [2] is -34.8%. The relative growth recovery in assay [3] was -13.9%.

Turning to `Clc1ccc(C(Cn2ccnc2)OCc2c(Cl)cccc2Cl)c(Cl)c1` (configuration not stated) [Isoconazole nitrate (Travogen)], the “inhibition of IKZF1 HTRF signal” value in assay [1] is -10.4%. Also, in assay [2], the “relative growth in counter assay” value amounted to 0.7%. Also, the relative growth recovery in assay [3] is -3.42%.

On to `Clc1ccc(CSC(Cn2ccnc2)c2ccc(Cl)cc2Cl)cc1` (configuration not stated) [Sulconazole Nitrate], for which the “inhibition of IKZF1 HTRF signal” value in assay [1] is -32.3%. Besides, the “relative growth in counter assay” value in assay [2] was -8.02%. Also, in assay [3], the relative growth recovery was -2.21%.

For the compound `CC(CCc1ccc(O)cc1)NCCc1ccc(O)c(O)c1` (configuration not stated) [Dobutamine HCl], the “inhibition of IKZF1 HTRF signal” value in assay [1] came out at 18.6%. Moreover, in assay [2], the “relative growth in counter assay” value was -5.22%. In assay [3], the relative growth recovery is -1.12%.

For `CCCCc1ccc2[nH]c(NC(=O)OC)nc2c1` [parbendazole], the “inhibition of IKZF1 HTRF signal” value in assay [1] was -10.3%. In assay [2], the “relative growth in counter assay” value is -34.4%. Moreover, the relative growth recovery in assay [3] is -11.7%.

Take `COc1cc(N2CCN(CCOCCOCCNC(=O)CNc3cccc4c3C(=O)N(C3CCC(=O)NC3=O)C4=O)CC2)ccc1Nc1ncc(Cl)c(Nc2ccccc2S(=O)(=O)C(C)C)n1` (configuration not stated): in assay [1], the “inhibition of IKZF1 HTRF signal” value was 34.1%. The “relative growth in counter assay” value in assay [2] was -27.8%. The relative growth recovery in assay [3] is -4.32%.

For `COc1ccc(CN2C(=O)C(=O)c3cc(OC(F)(F)F)ccc32)cc1`, the “inhibition of IKZF1 HTRF signal” value in assay [1] is -14.2%. The “relative growth in counter assay” value in assay [2] is -33.6%. Moreover, the relative growth recovery in assay [3] was -11.5%.

As to `CCc1nc(N)nc(N)c1-c1ccc(Cl)cc1` [Pyrimethamine], the “inhibition of IKZF1 HTRF signal” value in assay [1] is -52.5%. In addition, in assay [2], the “relative growth in counter assay” value came out at 3.76%. Moreover, the relative growth recovery in assay [3] was -1.87%.

Turning to `CC(=O)Oc1ccccc1C(=O)Nc1ncc([N+](=O)[O-])s1`, the “inhibition of IKZF1 HTRF signal” value in assay [1] amounted to 22.3%. Also, the “relative growth in counter assay” value in assay [2] is -5.9%. In addition, the relative growth recovery in assay [3] stood at 0.37%.

Consider `COc1cc(NC(=O)c2ccc(-c3ccc(Cl)cc3)o2)cc(OC)c1`, for which, in assay [1], the “inhibition of IKZF1 HTRF signal” value was -48.3%. The “relative growth in counter assay” value in assay [2] was determined as 14.9%. Besides, the relative growth recovery in assay [3] turned out to be 7.22%.

As for `CCCCCNC(=N)N/N=C/c1c[nH]c2ccc(OC)cc12`, the “inhibition of IKZF1 HTRF signal” value in assay [1] was -1.99%. For the same compound, the “relative growth in counter assay” value in assay [2] was -5.1%. Also, the relative growth recovery in assay [3] was -2.16%.

With `CCc1c2c(nc3ccc(OC(=O)N4CCC(N5CCCCC5)CC4)cc13)-c1cc3c(c(=O)n1C2)COC(=O)[C@]3(O)CC` [irinotecan], in assay [1], the “inhibition of IKZF1 HTRF signal” value came out at 41.6%. For the same compound, the “relative growth in counter assay” value in assay [2] is -35.4%. Further, in assay [3], the relative growth recovery was -13.9%.

As for `Oc1c(Cl)cc(Cl)c2cccnc12`, the “inhibition of IKZF1 HTRF signal” value in assay [1] is -21.5%. The “relative growth in counter assay” value in assay [2] was -3.56%. For the same compound, the relative growth recovery in assay [3] is -0.1%.

Turning to `CCC(=O)O[C@@H]1CC(=O)O[C@H](C)C/C=C/C=C/[C@H](O)[C@H](C)C[C@H](CC=O)[C@H](O[C@@H]2O[C@H](C)[C@@H](O[C@H]3C[C@@](C)(O)[C@@H](OC(=O)CC)[C@H](C)O3)[C@H](N(C)C)[C@H]2O)[C@H]1OC` [Midecamycin], the “inhibition of IKZF1 HTRF signal” value in assay [1] is -31.7%. Besides, the “relative growth in counter assay” value in assay [2] is -8.86%. In assay [3], the relative growth recovery was -1.26%.

With `CC[C@]1(O)C[C@H]2C[N@@](CCc3c([nH]c4ccccc34)[C@@](C(=O)OC)(c3cc4c(cc3OC)N(C=O)[C@H]3[C@@](O)(C(=O)OC)[C@H](OC(C)=O)[C@]5(CC)C=CCN6CC[C@]43[C@@H]65)C2)C1` [Vincristine (sulfate)], the “inhibition of IKZF1 HTRF signal” value in assay [1] was -10.4%. In addition, the “relative growth in counter assay” value in assay [2] is -34.5%. In assay [3], the relative growth recovery is -11.7%.

On to `O=C(OOC(=O)c1ccccc1)c1ccccc1`, for which the “inhibition of IKZF1 HTRF signal” value in assay [1] was -35.6%. Also, the “relative growth in counter assay” value in assay [2] was -0.7%. Besides, in assay [3], the relative growth recovery is 1.32%.
